# Bioassay records from PubChem.
# In the library only some 2% were active in any assay of this set; here they are far more common.
# CHO-K1 Ca ag – counter-screen for M1 agonists: effect in parental CHO-K1 cells; Fluo-8 calcium fluorescence; scaled to maximal ATP response, vehicle zero; activation, % at 3 µM; 360,000 compounds, 0.48% hits; AID 602248, 2012; in the data active = activation above about 15%;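 note: untransfected CHO-K1 host cells lacking M1 receptor as counterscreen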
# M1 PAM parental – nonselective calcium activators in parental CHO-K1 cells, primary screen, counter-screen for M1 PAM project, cell-based, Fluo-8 calcium fluorescence, full deck, 1536-well | 360,000 compounds, 0.02% hits | activation, % at 3 µM | ATP EC20; 0% at ATP EC20, 100% at ATP max;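 active = activation above the run cutoff, the mean activation of all test compounds plus 3 SD, cut at about 40% in these data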;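 note: peak over basal fluorescence ratio in a 140 s read after ATP addition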
# M4 ag – human M4 muscarinic receptor agonists, primary screen, CHO-K1 cells, Fluo-8 calcium fluorescence. 360,000 compounds, 0.14% hits. CHO-K1 hM4/Gqi5; vehicle 0%, full acetylcholine response 100%. activation, % at 3 µM. Muscarinic acetylcholine receptor M4 (Homo sapiens), P08173;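 active = activation above the run mean over all test wells plus 3 SD, cut at about 32% in these data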;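 note: peak over basal fluorescence ratio per well then scaled between controls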
# Target sequence (P08173 whole entry, looked up): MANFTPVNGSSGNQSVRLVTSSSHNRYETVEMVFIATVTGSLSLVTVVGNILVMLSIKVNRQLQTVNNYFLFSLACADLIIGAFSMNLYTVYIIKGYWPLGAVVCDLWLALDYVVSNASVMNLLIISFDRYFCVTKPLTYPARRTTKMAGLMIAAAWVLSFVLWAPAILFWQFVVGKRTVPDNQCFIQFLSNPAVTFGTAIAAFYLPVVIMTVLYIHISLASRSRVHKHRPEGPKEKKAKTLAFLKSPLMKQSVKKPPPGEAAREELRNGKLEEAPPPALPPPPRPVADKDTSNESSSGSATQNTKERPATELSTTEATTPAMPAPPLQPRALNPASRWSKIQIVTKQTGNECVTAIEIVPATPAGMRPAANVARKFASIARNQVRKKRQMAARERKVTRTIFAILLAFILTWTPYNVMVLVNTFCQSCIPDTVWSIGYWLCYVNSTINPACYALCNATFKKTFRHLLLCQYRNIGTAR
# CHO-K1 Ca antag – nonselective inhibitor or artifact in parental CHO-K1 cells; ATP-induced calcium, Fluo-8 fluorescence; inhibition, % at 3 µM; 360,000 compounds, 0.6% hits;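 active = inhibition above a per-plate cutoff, the plate's mean sample inhibition plus 3 SD, cut at about 24% in these data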
# CHRM4 PAM – human M4 muscarinic receptor positive allosteric modulators, primary screen, CHO-K1 cells, Fluo-8 calcium fluorescence; CHO-K1 hM4/Gqi5, ACh EC20; 0% = ACh EC20, 100% = maximal ACh; activation, % at 3 µM; 360,000 compounds, 0.4% hits; AID 624126, 2012;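 active = activation above its plate's cutoff, the mean activation of sample wells plus 3 SD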
# M4 antag – human M4 muscarinic receptor antagonists, primary screen, CHO cells, Fluo-8 calcium fluorescence | CHO-hM4 cells, ACh EC80 | inhibition, % at 3 µM | 360,000 compounds, 0.73% hits | AID 624125, 2012;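 active = inhibition above its plate's cutoff, the mean inhibition of sample wells plus 3 SD, cut at about 27% in these data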
# Hits are given with their value; - = inactive; . = no result given.
SMILES,CHO-K1 Ca ag,M1 PAM parental,M4 ag,CHO-K1 Ca antag,CHRM4 PAM,M4 antag
CC(C)c1nc(SCC(=O)Nc2c[nH]c(=O)[nH]c2=O)c2cnn(-c3ccccc3)c2n1,-,-,-,41,-,-
COc1ccc(-c2cc(C(F)(F)F)nc(N3CCCCCC3)n2)cc1,-,-,-,-,-,-
COCCN(C(=O)c1ccc(N2CCCC2=O)cc1)c1c(N)n(Cc2ccccc2)c(=O)[nH]c1=O,-,-,-,-,-,-
CC1(C(=O)NC2CCCCCC2)CCN1C(=O)C1(c2ccccc2)CC1 (centres undefined),-,-,-,-,-,-
CC(C)(C)C(=O)/C=c1\[nH]c(=O)/c(=C\c2ccc(C#N)cc2)s1,-,-,-,25.3,-,-
Cc1cc(C(=O)CSc2nc3ccccc3[nH]2)c(C)n1Cc1ccco1,-,-,-,27,-,-
Cc1nc2ccccc2n1CC(O)COc1ccc(Br)cc1 (centres undefined),-,-,-,-,-,-
COc1cc2c(cc1OC)CN(c1nc(CN3CCOCC3)nc3sc4c(c13)CCCC4)CC2,-,-,-,-,-,-
O=[N+]([O-])c1cc(C(F)(F)F)cc([N+](=O)[O-])c1NCCNC(=S)Nc1ccc(Cl)c(Cl)c1,-,-,-,27,-,31
CC(C)C(C(=O)NCC1CCCO1)N(Cc1ccccc1)C(=O)CNS(=O)(=O)c1ccccc1 (centres undefined),-,-,-,-,-,-
O=C(Nc1cccc(NC(=O)c2ccc(-c3ccc(Br)cc3)o2)c1)c1ccccc1,-,-,-,-,-,-
Cc1nc2ccccc2n1CC(O)COc1ccccc1Cl (centres undefined),-,-,-,-,-,30
CC(CCC(C)C(C)(C)C)[C@@H]1CC[C@H]2C3C[C@H](OS(O)(=S)=S)[C@H]4C[C@H](OS(O)(=S)=S)[C@@H](OS(O)(=S)=S)C[C@]4(C)[C@H]3CC[C@]12C (some centres undefined) (tested in a mixture with another compound),23.6,46.2,80.7,-,-,51.1
Cc1cccc(C)c1Nc1n[nH]c(=S)s1,-,-,-,-,-,-
CC(=O)c1cccc(N=c2scc(-c3ccc(S(=O)(=O)N4CCOCC4)cc3)n2CCO)c1,-,-,-,32,-,-
O=C(CN1C(=O)NC2(CCSC2)C1=O)NCc1ccccc1 (centres undefined),-,-,-,-,18,-
CN(C)c1nc(-c2ccccc2)nnc1C(F)(F)F,-,-,-,-,-,-
COc1cc2c(cc1OC)CN(C(=S)Nc1ccccc1)CC2,-,-,-,-,-,-
Cc1cccc(CCN2C(Nc3ccccc3)=NC[C@@H]2CC(C)C)c1,64,-,137,37,-,59
COc1ccccc1N1CCN(Cc2cnc3ccc(Cl)cn23)CC1,-,-,-,-,-,-
Cc1cc(C)n(-c2nc(Nc3ccccc3C(F)(F)F)nc(-n3nc(C)cc3C)n2)n1,19,-,-,-,-,-
O=C(NCCN1CCC(n2c(=O)[nH]c3ccccc32)CC1)c1ccc(OC(F)(F)F)cc1,-,-,-,-,-,-
N=C(N)SCCN,-,-,-,-,-,-
CCC(NC(=O)c1ccc2nc(Cc3ccc(OC)cc3)oc2c1)c1ccncc1 (centres undefined),15,-,-,-,-,-
N#C/C(=C\Nc1ccccc1O)c1nc2ccccc2o1,-,-,-,-,-,-
SMILES,CHO-K1 Ca ag,M1 PAM parental,M4 ag,CHO-K1 Ca antag,CHRM4 PAM,M4 antag
CCCc1nc2n[nH]c(N)c2c2c1CCCC2,-,-,-,-,26.4,-
O=C(NCc1ccc2c(c1)OCO2)c1ccc2c(c1)N(Cc1c(F)cccc1Cl)C(=O)CS2,-,-,-,-,-,-
NC(=O)c1ccsc1NC(=O)COC(=O)/C=C/c1ccccc1[N+](=O)[O-],18.0,-,-,-,-,31.3
Cn1c(=O)c2c(ncn2CC(=O)Nc2ccc(N3CCOCC3)cc2)n(C)c1=O,-,-,-,25,-,-
Brc1ccc(OCc2ccccc2)c(CNCc2ccncc2)c1,-,-,-,-,-,29
CCN(Cc1ccccc1)C(=O)Cn1c(=O)n(-c2ccc(OC)cc2OC)c(=O)c2c(C)c(C)sc21,-,-,-,-,-,-
CCCn1c(=O)c(C(=O)NCc2ccncc2)c(O)c2ccccc21,-,-,-,29,-,-
COc1ccc([C@@H]2CC=C(C(=O)O)CN2S(=O)(=O)c2ccc(C)cc2)cc1OC,-,-,-,-,-,-
CC(Sc1nnc(C2CC2)n1-c1ccccc1)C(=O)N1CCNC1=O (centres undefined),-,-,-,-,23,-
CCCC(=O)n1nc(-c2cccnc2)nc1NCc1ccccc1,-,-,-,-,-,-
Cn1nc(C(=O)Nc2cccc(C(F)(F)F)c2)c2ccccc2c1=O,-,-,-,-,31,-
CC[C@H](C)[C@H](NC(N)=O)C(=O)Nc1ccc(S(=O)(=O)NC(C)C)cc1,-,-,-,-,-,30
CCC(CC)c1nnc(NC(=O)CCc2ccccc2)s1,-,-,-,-,15,-
CN1CCCC(OC(=O)c2ccc(Cl)cc2)C1 (centres undefined),-,-,-,-,-,-
CC(C)(O)/C=C/C[C@](C)(O)C1CC[C@]2(C)C1[C@H](O[C@H]1O[C@@H](CO)[C@H](O)[C@@H](O)[C@@H]1O)CC1[C@@]3(C)CC[C@H](O)C(C)(C)C3[C@@H](O)C[C@]12C (some centres undefined),-,-,-,-,-,-
COc1cc(/C=C2\S/C(=N/S(=O)(=O)c3ccc(C)cc3)NC2=O)c([N+](=O)[O-])cc1OC,-,-,-,-,-,-
CCOC(=O)c1c(C)noc1CP(=O)(c1ccccc1)c1ccccc1,-,-,-,-,18.1,-
CC(C)NS(=O)(=O)c1cccc2nsnc12,-,-,-,-,27,-
N#CC(C#N)=C1C=CC=CN1/C(=C\c1ccco1)C(=O)c1ccc(Cl)cc1,-,-,-,-,-,55
Cn1nccc1C(=O)c1ccc(Cl)cc1,-,-,-,24.2,-,-
Cc1ccccc1CN(C)C(C)C(=O)Nc1ccccc1F (centres undefined),19,-,-,-,-,-
CCN(CC)CCCN(C(=O)c1ccccc1C)c1nc(-c2ccc(OC)cc2)cs1,-,-,-,-,-,-
OC1(c2cccs2)CN(c2ccc(Br)cc2)C2=[N+]1CCCS2 (centres undefined),-,-,-,-,-,27
Cc1ccc(CS(=O)(=O)CCC(=O)NCCC(C)C)cc1,-,-,-,-,34,-
CCN=C(NCC)SC1CC(=O)N(c2cccc(OCC)c2)C1=O (centres undefined),-,-,-,29.7,-,32.6
O=C(/C=C/c1ccccc1)CC(O)(c1ccccc1)C(F)(F)F (centres undefined),-,-,-,-,-,31
